HEK cytotox: kills HEK 293 cells; HEK 293 viability, ATP luminescence (CellTiter-Glo), 48-72 h; Potency, µM (series often up to 115 µM), without a hit: top-dose activity change, negative = cytotoxicity, actives largely listed as inhibitors; actives 6.6% (n = 94,000); also: nearly all actives have a fitted effect of over 60% in size
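HEK 293 cells seeded at 250 cells/well were exposed to compound for 48 or 72 hr at 37 degree Celsius. Viability taken as ATP content by CellTiter-Glo luminescence.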
FLuc inh: Photinus pyralis luciferase inhibition. Potency, µM (titrated, usually from 115 µM), hits mostly inhibitors. P08659. AID 1347043. purified P. pyralis luciferase, luminescence, biochemical. actives 2.5% (n = 76,000); also: nearly all actives have a fitted effect of over 65% in size
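Inhibitors were tested against purified firefly luciferase in a biochemical, low-substrate format (both substrates at 10uM) and luminescence measured with a CCD imager.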
hNpr1 antagonist: antagonists of human natriuretic peptide receptor Npr1. actives 1.6% (n = 76,000). P16066. AID 1347048. Potency, µM (top dose mostly 46.3 µM), for inactives: at the top dose activity change, negative = inhibition, usual class: inhibitors. HEK293 hNpr1 GloSensor cGMP, ANP-stimulated luminescence; calls by dose curve; also: nearly all actives have a fitted effect of over 60% in size
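HEK293 cells stably expressing human Npr1 and cGMP GloSensor pGS-40F, loaded 2 h with 2% GloSensor reagent, given compound 30 min at room temperature. Luminescence read before and 20 min after 0.1 nM hNppA.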
NIH3T3 tox: kills NIH 3T3 cells; NIH 3T3 viability, CellTiter-Glo ATP luminescence, 48-72 h; Potency, µM (highest dose often 96.7 µM), without a hit: at the top dose activity change, negative = cytotoxicity, actives largely listed as inhibitors; actives 4.3% (n = 94,000); AID 1345082; also: nearly all actives have a fitted effect of over 55% in size
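Cells were seeded at 400 per well, treated with pin-transferred compound, and kept 48 or 72 hr at 37 °C before CellTiter-Glo addition and luminescence imaging of cellular ATP.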
The depositor's hits bear a star; i = inactive; ? = inconclusive; / = not tested or not shown; [ ] = another dose, or the depositor's remark. Rows were chosen to be rich in hits. Some 11% of all compounds tested hit in one or more screens of this group. Unless noted, calls follow the shape of the dose curve; as a rule, active = well fitted curve in the direction sought with a large enough effect; inconclusive = small, poorly fitted or top-dose-only effect, or another doubt; inactive = no such curve, though single readings can be large; an effect the other way counts as inactive or inconclusive. % is scaled to controls: 0 for no effect and ±100 for the full control effect; potency is read from the fitted curve at half-maximal effect.

SMILES	HEK cytotox	FLuc inh	hNpr1 antagonist	NIH3T3 tox
COc1ccc(-c2cc(N3CCC(NC(=O)c4cccc(C)c4)C3)n[nH]2)cc1 (stereo not drawn)	?	i	0.7%	-17.0%
CCN1CCN(C(=O)c2cn3cc(-c4ccc(F)cc4)sc3n2)CC1	1.6%	/	/	-24.5%
COCCNc1cc(-c2cccc(C(F)(F)F)c2)nc2c(C)noc12	89.1µM*	i	-0.2%[70.6 µM]	?
OC[C@@H]1CN(Cc2ccncc2F)C[C@H]1c1nc(-c2cccnc2)no1	?	i	2.9%	-13.8%
CCc1nncn1C1CCN(S(=O)(=O)c2ccc(C)c(Cl)c2)CC1	-5.6%	i	-13.0%	-16.7%
CCOc1cc(C(=O)N2CCC(Cc3nc(-c4ccccc4)no3)CC2)cc(OCC)c1OCC	?	i	3.6%	?
CCOC(=O)c1ccc(NC(=O)c2ccc3c(c2)N(CC)C2CCCN2C3=O)cc1 (stereo not drawn)	?	i	-4.5%	-40.1%
COc1ccc(-c2ccc3ncc(Nc4ccccc4)n3n2)cc1OC	35.5µM*	i	0.8%[70.6 µM]	20µM*
Cc1ccc(Nc2ccnc(N3CCC(NC(=O)c4ccc(C(F)(F)F)cc4)CC3)n2)cc1	?	/	/	12.6µM*
O=C(CCC[C@@H]1[C@H]2CCCN3CCC[C@@H](CN1Cc1ccccc1)[C@@H]23)N1CCCC1	-15.6%	i	-1.6%	?
Cc1cc(C(=O)N2CCC3(CC2)CC(c2ccccc2)C(=O)N(C)C3)n[nH]1 (stereo not drawn)	-19.0%	i	2.4%	-23.1%
O=C(Nc1cccc2ccccc12)O[C@@H]1CO[C@H]2[C@@H]1OC[C@@H]2NS(=O)(=O)c1cccc2cccnc12	-20.3%	i	-2.9%	-29.8%
CCN1c2cc(C(=O)Nc3ccc(Br)cc3)ccc2C(=O)N2CCCCCC21 (stereo not drawn)	?	i	-11.6%	39.8µM*
Clc1cc(N2CCC(N3CCOCC3)CC2)n2nccc2n1	-26.3%[172 µM]	i	18.3%[70.6 µM]	-4.4%[138 µM]
O=C(NCc1cccs1)c1nc2sccn2c1-c1ccncc1	89.1µM*	/	/	?
Cn1ncc2c(C(=O)NCc3cccnc3)cc(-c3cccc(F)c3)nc21	79.4µM*	/	/	?
COc1ccc(-c2ccc3ncc(Nc4ccc(F)c(Cl)c4)n3n2)cn1	-12.5%[172 µM]	i	5.4%[70.6 µM]	?
CC1(C)C(=O)N(CC2CCOCC2)[C@H]2CN(Cc3cccs3)C[C@@H]2[S+]1(=O)[O-]	0.1%[172 µM]	i	-2.6%[70.6 µM]	79.4µM*
CCCc1noc(-c2cn(C3CCN(C(=O)c4ccc(OC)c(F)c4)CC3)nn2)n1	-21.7%	i	-18.9%	-29.2%
Clc1ccc(C2Cn3nnc(-c4nc(-c5ccccn5)no4)c3CO2)cc1 (stereo not drawn)	-25.0%	?	-13.6%	-30.3%
Fc1ccc(-c2ccc3ncc(Nc4ccccn4)n3n2)cc1	89.1µM*	i	-12.7%[70.6 µM]	?
CC1=NS(=O)(=O)N(C)C=C1C(=O)OCc1nc(-c2cnccn2)no1	2.3%	i	2.2%	0.8%
C[S+](=O)([O-])Nc1cccc(Nc2cnc3ccc(-c4ccc(F)cc4)nn23)c1	79.4µM*	?	-20.8%[70.6 µM]	?
CC(=O)Nc1cccc(-c2ncc3c(n2)OCCN(CC2CC2)C3=O)c1	-8.6%[172 µM]	50.1µM*	0.0%[70.6 µM]	?
O=C(NCCc1ccc(F)cc1)C1CCCCN1Cc1ccc(-c2cccs2)cc1 (stereo not drawn)	22.4µM*	/	/	?
SMILES	HEK cytotox	FLuc inh	hNpr1 antagonist	NIH3T3 tox
COCCn1c(C)nnc1-c1cc(-c2ccc(OC)c(OC)c2)ccn1	2.5%[172 µM]	i	2.0%[70.6 µM]	89.1µM*
Fc1ccccc1Nc1cnc2ccc(-c3ccccc3)nn12	100µM*	i	-8.2%[70.6 µM]	?
O=C(NCC1CCCO1)c1ccc(-c2ccc(N3CCCCC3)nc2)cc1 (stereo not drawn)	-14.1%	?	-6.2%	-1.4%
Cc1nnc(-c2cc(-c3cccc(N(C)C)c3)ccn2)n1Cc1ccccc1	89.1µM*	?	4.1%[70.6 µM]	50.1µM*
CCN1C(=O)C2CC3(CCN(C4CCN(C)CC4)CC3)CN2C1=O (stereo not drawn)	-16.2%	i	-5.2%	-5.9%
Cc1noc([C@@H]2CN(C(=O)c3cc(C)n(C)n3)C[C@H]2COCC2CC2)n1	-3.0%	i	3.2%	1.8%
Cc1oc(-c2cccc(Oc3ccccc3)c2)nc1CN1CC[C@H](N(C)C)C1	?	i	10.6%	79.4µM*
Cc1cc(F)ccc1NC(=O)CN1C(=O)NC2(CCC(C(C)(C)C)CC2)C1=O (stereo not drawn)	?	i	-1.8%	39.8µM*
COCC(=O)N1CCN2C(=O)c3cc(-c4cccc(C(F)(F)F)c4)ccc3NC(=O)[C@H]2C1	?	i	2.1%	-25.0%
COc1ccccc1-c1cccc(C(=O)N2CCN(C(=O)c3ccc(Cl)cc3)CC2)c1	?	/	/	31.6µM*
CCCNC(=O)N1CC(Oc2cccc(-c3nc(-c4ccccc4)no3)c2)C1	28.2µM*	i	-2.3%	-23.4%
O=C(NCc1cccs1)c1nc(-c2ccsc2)c2ccccn12	?	i	14.9%[70.6 µM]	?
Cc1ccc(-c2cnc([C@@H]3COCCN3CC3CC3)[nH]2)cc1	63.1µM*	i	3.1%[70.6 µM]	-18.9%[174 µM]
CN1CCCC2(CCN(C(=O)CCCOc3ccccc3)C2)C1=O (stereo not drawn)	-1.9%	28.2µM*	0.8%	0.3%
Cc1cnc(C(=O)NC2C[C@H]3CC[C@@H](C2)N3C(=O)Cc2ccsc2)cn1 (stereo partly drawn)	-14.4%	i	3.5%	-15.9%
O=C(c1cnc2n[nH]c(-c3ccccc3)c2n1)N1CCN(c2ccccn2)CC1	70.8µM*	i	-13.4%[70.6 µM]	?
CN1CCCN(C(=O)CCn2cnnn2)c2ccccc21	i	i	4.3%	-7.1%
O=C(CCc1nc2ccccc2[nH]1)N1CCCC(Cc2noc(-c3ccccc3)n2)C1 (stereo not drawn)	22.4µM*	i	?	?
O=C(Cc1cccs1)N1CCCn2cc(-c3ccccc3)nc21	?	i	-14.7%	1.6%
Cc1cccc(C(=O)Nc2c(N3CCCCC3)c(-c3cccc(F)c3)nn2C)c1	39.8µM*	/	/	44.7µM*
COc1cccc(CN2CCNc3cc(-c4ccccc4)ncc3C2)c1	?	39.8µM*	-1.1%[70.6 µM]	?
O=C(c1ccc(Cl)cc1)N1CCN(c2nccc(Nc3ccccc3Cl)n2)CC1	22.4µM*	/	/	?
O=C(NC1CCCCC1)C1CN(C(=O)c2ccc(Br)o2)CC12CCOCC2 (stereo not drawn)	i	i	-2.3%	i
